Unmarked numbers belong to inactive results.
What follows are targets tested with C#CCNC(=O)CCSSCCC(=O)NCCc1ccc(C=O)c(C=O)c1 (assay: lysine labeling ratio R10:1 (500 µM / 50 µM probe), SILAC-ABPP in living cells; higher = lower intrinsic lysine reactivity toward the probe, active = 2 or less). Conditions: HeLa; probe concentrations 500 vs 50 µM.
Summary of the method: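 Living SILAC light and heavy HeLa cells in PBS at room temperature were treated with an alkyne-tagged, disulfide-linked lysine probe at 50 µM or 500 µM, with forward and reverse label swaps. The mixed lysates were clicked to biotin-azide, digested with trypsin, captured on neutravidin, released with DTT, alkylated and run by LC-MS/MS on a TIMS-TOF Pro. R for each lysine is the filtered median high-probe/low-probe MS1 peptide ratio, taken again as the median over forward and reverse replicates. Any value above 20 is set to 20.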

UniProt P08195, sequence (P08195 whole entry): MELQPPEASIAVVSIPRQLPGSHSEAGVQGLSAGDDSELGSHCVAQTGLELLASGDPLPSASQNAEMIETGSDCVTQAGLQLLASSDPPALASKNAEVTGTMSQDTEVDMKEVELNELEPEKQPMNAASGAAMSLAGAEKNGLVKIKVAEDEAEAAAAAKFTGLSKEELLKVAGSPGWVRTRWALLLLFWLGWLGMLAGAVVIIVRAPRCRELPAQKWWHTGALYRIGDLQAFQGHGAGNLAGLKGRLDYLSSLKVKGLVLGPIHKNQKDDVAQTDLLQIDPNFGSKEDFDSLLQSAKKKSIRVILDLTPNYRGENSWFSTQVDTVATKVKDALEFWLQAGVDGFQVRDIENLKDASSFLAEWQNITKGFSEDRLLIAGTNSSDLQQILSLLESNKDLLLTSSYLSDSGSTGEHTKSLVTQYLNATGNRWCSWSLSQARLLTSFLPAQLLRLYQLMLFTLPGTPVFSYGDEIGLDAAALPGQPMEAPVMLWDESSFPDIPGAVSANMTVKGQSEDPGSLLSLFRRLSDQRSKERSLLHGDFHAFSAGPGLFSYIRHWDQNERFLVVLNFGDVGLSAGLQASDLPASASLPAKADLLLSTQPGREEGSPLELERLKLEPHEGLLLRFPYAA
UniProt P21333, sequence (P21333 whole entry): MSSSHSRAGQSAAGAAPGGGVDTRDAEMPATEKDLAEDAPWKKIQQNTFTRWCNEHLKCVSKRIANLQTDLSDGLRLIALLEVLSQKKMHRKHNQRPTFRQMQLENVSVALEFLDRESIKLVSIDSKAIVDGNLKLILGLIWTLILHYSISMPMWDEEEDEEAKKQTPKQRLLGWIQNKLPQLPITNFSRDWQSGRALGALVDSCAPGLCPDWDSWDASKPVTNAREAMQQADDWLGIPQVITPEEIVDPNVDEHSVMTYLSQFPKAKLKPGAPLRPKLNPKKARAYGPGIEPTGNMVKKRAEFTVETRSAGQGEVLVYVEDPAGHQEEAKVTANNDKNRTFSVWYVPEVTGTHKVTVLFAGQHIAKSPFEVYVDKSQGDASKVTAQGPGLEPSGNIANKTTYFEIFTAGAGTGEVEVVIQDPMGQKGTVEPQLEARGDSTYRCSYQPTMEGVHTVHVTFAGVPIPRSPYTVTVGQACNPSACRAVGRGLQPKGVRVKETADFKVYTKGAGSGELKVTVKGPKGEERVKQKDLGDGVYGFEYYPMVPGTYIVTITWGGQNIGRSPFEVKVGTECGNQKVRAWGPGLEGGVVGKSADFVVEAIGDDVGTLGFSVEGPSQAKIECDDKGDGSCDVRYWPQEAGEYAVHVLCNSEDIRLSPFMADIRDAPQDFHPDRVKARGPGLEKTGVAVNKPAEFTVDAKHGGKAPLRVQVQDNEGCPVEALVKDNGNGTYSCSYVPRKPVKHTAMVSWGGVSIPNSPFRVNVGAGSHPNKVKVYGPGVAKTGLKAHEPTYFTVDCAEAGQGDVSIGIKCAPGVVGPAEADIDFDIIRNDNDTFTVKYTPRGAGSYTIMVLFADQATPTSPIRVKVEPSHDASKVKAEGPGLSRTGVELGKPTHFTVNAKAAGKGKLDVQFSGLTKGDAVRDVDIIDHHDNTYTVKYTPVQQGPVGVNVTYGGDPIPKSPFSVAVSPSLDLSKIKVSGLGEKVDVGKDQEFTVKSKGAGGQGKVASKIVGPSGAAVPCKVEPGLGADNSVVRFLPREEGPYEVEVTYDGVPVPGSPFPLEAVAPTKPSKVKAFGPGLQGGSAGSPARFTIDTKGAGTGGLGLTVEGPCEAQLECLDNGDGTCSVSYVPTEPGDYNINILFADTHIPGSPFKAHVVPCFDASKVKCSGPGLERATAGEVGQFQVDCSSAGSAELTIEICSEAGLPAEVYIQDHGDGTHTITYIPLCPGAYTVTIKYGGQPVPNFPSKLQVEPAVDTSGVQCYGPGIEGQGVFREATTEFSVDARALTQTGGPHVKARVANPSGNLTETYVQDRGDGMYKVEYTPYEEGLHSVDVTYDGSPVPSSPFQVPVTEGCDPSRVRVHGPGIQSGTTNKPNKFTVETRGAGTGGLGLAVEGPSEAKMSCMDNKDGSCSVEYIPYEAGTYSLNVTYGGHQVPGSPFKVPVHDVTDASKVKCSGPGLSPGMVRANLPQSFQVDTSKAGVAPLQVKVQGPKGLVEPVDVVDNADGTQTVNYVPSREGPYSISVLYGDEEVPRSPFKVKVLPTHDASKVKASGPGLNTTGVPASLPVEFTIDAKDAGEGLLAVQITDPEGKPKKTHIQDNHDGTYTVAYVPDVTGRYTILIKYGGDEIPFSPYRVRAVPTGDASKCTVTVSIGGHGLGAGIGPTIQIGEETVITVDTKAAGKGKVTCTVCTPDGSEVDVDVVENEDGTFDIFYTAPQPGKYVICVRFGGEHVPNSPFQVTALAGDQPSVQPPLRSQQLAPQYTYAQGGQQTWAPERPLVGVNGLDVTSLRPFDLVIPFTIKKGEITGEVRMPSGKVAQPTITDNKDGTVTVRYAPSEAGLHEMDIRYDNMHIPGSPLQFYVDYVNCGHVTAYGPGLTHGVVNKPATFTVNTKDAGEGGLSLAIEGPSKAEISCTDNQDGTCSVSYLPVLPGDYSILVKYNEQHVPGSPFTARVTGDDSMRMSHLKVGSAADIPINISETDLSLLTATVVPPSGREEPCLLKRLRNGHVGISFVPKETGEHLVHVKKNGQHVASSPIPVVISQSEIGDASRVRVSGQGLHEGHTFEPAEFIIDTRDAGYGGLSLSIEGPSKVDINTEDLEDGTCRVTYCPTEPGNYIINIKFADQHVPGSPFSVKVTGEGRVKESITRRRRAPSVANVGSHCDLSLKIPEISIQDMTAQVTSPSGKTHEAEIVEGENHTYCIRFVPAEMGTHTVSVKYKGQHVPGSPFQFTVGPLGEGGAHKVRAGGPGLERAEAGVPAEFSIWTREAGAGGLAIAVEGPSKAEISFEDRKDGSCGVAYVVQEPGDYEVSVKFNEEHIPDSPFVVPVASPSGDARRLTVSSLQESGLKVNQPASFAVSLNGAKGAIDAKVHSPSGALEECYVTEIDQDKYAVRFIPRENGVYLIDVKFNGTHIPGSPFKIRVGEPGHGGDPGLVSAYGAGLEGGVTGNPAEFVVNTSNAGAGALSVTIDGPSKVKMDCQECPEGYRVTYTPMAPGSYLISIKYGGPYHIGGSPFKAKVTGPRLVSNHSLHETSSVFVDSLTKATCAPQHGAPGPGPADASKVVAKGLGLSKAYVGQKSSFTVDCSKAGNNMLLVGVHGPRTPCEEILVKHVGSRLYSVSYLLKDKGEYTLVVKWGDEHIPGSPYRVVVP
UniProt Q9UKX5, sequence (Q9UKX5 whole entry): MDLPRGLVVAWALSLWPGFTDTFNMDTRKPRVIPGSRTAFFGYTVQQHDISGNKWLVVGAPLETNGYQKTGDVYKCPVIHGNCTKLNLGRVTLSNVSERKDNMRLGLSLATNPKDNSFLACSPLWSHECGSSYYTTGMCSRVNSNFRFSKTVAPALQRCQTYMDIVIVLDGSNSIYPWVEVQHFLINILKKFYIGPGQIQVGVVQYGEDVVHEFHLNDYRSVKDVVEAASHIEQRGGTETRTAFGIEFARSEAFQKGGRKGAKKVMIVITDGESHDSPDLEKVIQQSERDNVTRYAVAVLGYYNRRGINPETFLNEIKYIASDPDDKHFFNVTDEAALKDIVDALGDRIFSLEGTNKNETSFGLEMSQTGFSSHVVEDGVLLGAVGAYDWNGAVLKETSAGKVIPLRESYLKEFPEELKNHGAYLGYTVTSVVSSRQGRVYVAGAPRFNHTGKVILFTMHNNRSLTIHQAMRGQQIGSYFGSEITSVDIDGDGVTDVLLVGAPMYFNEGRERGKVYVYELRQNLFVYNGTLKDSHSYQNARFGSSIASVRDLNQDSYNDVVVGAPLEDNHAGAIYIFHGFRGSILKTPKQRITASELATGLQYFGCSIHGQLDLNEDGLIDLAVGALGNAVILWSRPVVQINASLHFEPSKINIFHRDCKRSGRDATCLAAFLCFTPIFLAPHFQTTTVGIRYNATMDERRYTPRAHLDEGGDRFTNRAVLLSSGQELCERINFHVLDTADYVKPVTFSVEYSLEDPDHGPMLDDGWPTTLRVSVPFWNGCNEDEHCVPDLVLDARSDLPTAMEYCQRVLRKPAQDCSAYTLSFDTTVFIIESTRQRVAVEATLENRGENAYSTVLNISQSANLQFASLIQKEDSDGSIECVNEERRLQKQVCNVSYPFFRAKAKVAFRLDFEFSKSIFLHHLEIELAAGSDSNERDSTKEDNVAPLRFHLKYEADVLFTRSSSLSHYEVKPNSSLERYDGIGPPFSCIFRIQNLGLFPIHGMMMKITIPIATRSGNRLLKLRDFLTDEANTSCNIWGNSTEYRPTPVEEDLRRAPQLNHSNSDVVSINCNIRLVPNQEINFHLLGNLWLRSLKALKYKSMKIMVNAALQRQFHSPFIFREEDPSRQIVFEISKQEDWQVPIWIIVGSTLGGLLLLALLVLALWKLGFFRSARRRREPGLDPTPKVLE
UniProt Q14247, sequence (Q14247 whole entry): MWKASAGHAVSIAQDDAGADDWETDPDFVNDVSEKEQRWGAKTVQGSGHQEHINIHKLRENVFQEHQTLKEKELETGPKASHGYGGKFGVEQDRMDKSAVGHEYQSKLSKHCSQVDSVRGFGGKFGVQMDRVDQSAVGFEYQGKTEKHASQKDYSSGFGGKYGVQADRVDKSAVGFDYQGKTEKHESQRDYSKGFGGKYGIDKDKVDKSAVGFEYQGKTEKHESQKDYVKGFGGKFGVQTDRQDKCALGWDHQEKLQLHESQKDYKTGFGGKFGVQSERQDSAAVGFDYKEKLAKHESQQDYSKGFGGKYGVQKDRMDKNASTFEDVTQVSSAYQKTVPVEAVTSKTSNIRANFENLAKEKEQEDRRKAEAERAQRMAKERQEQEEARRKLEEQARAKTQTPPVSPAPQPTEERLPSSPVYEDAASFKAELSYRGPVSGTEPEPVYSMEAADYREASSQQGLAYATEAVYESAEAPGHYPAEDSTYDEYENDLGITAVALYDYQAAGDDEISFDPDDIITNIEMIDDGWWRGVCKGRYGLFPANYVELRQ

Target	lysine labeling ratio R10:1
TMED9 (lysine site: K71) (UniProt Q9BVK6)	5.82
SLC3A2 (lysine site: K298) (UniProt P08195)	6.33
IQGAP1 (lysine site: K1389) (UniProt P46940)	5.25
PDIA3 (lysine site: K274) (UniProt P30101)	3.59
SLC3A2 (lysine site: K257) (UniProt P08195)	1.64 (active)
EEF2 (lysine site: K439) (UniProt P13639)	1.76 (active)
UniProt P61353 (lysine site: K98)	1.21 (active)
UniProt Q15149 (lysine site: K1552)	2.31
FLNA (lysine site: K724) (UniProt P21333)	1.76 (active)
GPRC5A (lysine site: K16) (UniProt Q8NFJ5)	6.52
UniProt P62913 (lysine site: K67)	3.62
L1CAM (lysine site: K531) (UniProt P32004)	7.51
UniProt P60842 (lysine site: K146)	3.63
UniProt P05787 (lysine site: K198)	7.97
PRDX2 (lysine site: K119) (UniProt P32119)	2 (active)
UniProt Q9UKX5 (lysine site: K150)	2.51
CTTN (lysine site: K87) (UniProt Q14247)	2.06

Reference: the supplement of paper PMC11001985
